Test results as given in PubChem BioAssay AID1445 (SRMLSC, 2008).
Hit rate of the full screen: of about 220,000 compounds, about 910 (0.41%) were called active. Only a selection was taken, and actives are over-represented in it overall. Potency and affinity values are given separately. A number with no mark means an inactive call.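 The calls were made as follows: active = primary inhibition above the hit cutoff, then over 50% inhibition at one or more dose response concentrations (cut at about 23% in these data, passing the limit was not always enough); inconclusive = conflicting primary data, or primary hits not chosen for dose response; inactive = low primary inhibition, or under 50% at every dose.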

Molecular target: Aminopeptidase N (Plasmodium falciparum (isolate 3D7)) (UniProt O96935)
Test: malaria alanyl aminopeptidase activity blockers – biochemical, fluorogenic H-Leu-NHMec substrate, 1536-well (AID 1445);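 also: plate controls were DMSO full reaction for no effect and no enzyme background for full effect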
Conditions: recombinant M1AAP, H-Leu-NHMec fluorogenic kinetic assay; at 30 µM, hits give high values unless noted

Chain of Aminopeptidase N (Plasmodium falciparum (isolate 3D7)) (O96935 whole entry, looked up): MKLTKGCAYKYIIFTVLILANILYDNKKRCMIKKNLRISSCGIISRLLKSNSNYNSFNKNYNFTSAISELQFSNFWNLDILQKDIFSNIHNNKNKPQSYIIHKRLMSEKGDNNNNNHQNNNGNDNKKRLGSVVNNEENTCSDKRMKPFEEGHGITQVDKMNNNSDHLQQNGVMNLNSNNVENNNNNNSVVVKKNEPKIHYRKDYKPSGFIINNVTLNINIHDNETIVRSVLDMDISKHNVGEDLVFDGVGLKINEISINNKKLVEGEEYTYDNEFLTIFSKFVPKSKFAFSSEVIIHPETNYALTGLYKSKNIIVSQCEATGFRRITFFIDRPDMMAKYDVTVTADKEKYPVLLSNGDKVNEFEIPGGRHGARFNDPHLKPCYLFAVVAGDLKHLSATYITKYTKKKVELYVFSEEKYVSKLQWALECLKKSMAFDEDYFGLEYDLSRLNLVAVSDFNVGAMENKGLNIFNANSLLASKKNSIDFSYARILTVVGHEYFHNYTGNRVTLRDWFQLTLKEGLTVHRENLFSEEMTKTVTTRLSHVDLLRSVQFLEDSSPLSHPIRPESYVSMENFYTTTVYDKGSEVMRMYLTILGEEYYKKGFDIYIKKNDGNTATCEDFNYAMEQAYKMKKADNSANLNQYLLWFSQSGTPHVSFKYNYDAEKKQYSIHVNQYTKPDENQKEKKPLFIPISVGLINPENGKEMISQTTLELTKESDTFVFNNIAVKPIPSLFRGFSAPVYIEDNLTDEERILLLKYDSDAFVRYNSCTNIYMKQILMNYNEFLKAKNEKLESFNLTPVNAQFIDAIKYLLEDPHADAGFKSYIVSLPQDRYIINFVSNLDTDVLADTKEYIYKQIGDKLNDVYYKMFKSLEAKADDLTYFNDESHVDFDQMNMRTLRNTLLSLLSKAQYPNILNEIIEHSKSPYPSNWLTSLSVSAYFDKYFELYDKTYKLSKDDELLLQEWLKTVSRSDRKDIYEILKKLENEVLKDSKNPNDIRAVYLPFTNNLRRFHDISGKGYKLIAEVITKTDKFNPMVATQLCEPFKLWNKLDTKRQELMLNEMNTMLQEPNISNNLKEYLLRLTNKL

| SMILES | inhibition |
| --- | --- |
| O=C(NCc1n[nH]c(=S)n1-c1ccc(Br)cc1)c1ccc(S(=O)(=O)N2CCOCC2)cc1 | 2.45% |
| COC(=O)Cc1[nH]n(-c2ccccc2)c(=O)c1C=Nc1ccc(C)cc1 | -0.62% |
| CC1=NN(c2nc(-c3ccc(C)cc3)cs2)C(=O)C1N=Nc1ccc2ccccc2c1 (configuration not stated) | -4.56% |
| CCOc1cc(C2C(C(=O)OC(C)C)=C(C)NC3=C2C(=O)CCC3)cc([N+](=O)[O-])c1O (configuration not stated) | 21.4% |
| COc1ccc(OC)c2sc(NC(=O)c3ccc(S(=O)(=O)N4CCOCC4)cc3)nc12 | -1.73% |
| O=C(NCc1cccs1)C1CCCN(S(=O)(=O)c2ccc3c(c2)OCO3)C1 (configuration not stated) | 8.66% |
| Cc1ccc(Cl)cc1NC(=O)COC(=O)C1CC1 | -9.09% |
| O=C(CC1(c2ccc(Cl)cc2)C2CC3CC(C2)CC1C3)NCCO (configuration not stated) | 3.19% |
| O=C(O)COc1ccccc1C(Nc1ccccn1)c1cc(Cl)c2cccnc2c1O (configuration not stated) | 23.1% |
| O=C(O)C(CO)N=Cc1c(O)c2ccccc2oc1=O (configuration not stated) | 20.4% |
| CCc1nnc(NS(=O)(=O)c2ccc(NC(=S)NC(=O)/C=C/c3ccccc3)cc2)s1 | 13.3% |
| Cc1nc(SCC(=O)NCc2cccs2)nc(C)c1C | 1.91% |
| CCN=C1S/C(=C\c2cc(Br)ccc2OCC(=O)OCC)C(=O)N1CC | 3.81% |
| CCOc1ccc(-c2nnc3ccc(SCC(=O)Nc4nc5ccccc5s4)nn23)cc1 | -0.15% |
| CN(C)C(=O)N1CCCC(C(=O)NCCc2ccccc2)C1 (configuration not stated) | 2.4% |
| Cn1c(SCC(=O)Nc2ccc3c(c2)oc2ccccc23)nnc1-c1ccccc1 | 25.6% (active) |

| SMILES | inhibition |
| --- | --- |
| N=C(N)N=Nc1c(O)[nH]c2ccc(Br)cc12 | 10.3% |
| Cc1cnc(C(=O)Nc2nc(-c3ccccc3)cs2)cn1 | 7.19% |
| O=C(NCCc1ccccc1)c1nc2c(nnn2Cc2ccccc2Cl)c(=O)[nH]1 | -9.83% |
| Cc1ccc2nc(N3C(=O)C(O)=C(C(=O)c4ccco4)C3c3cccs3)sc2c1 (configuration not stated) | 27.4% (active) |
| CCOC(=O)N(C)OC(=O)Nc1ccc(Cl)c(Cl)c1 | 24% (active) |
| Cc1oc2c(CN3CCOCC3)c(O)ccc2c(=O)c1-c1ccc(Cl)cc1 | 7.87% |
| COc1cc(/C=C2\SC(c3ccc(C)cc3)=NC2=O)ccc1O | 9.74% |
| CN1CCN(CC(=O)NC2CCCCC2)CC1 | -3.84% |
| COC(=O)c1cc(C(=O)OC)cc(N2C(=O)CC(NNC(=O)c3ccccc3Br)C2=O)c1 (configuration not stated) | 17.2% |
| CC(=O)C(C)Oc1ccc2c3c(c(=O)oc2c1)CCCC3 (configuration not stated) | 1.79% |
| Cc1cccc(NC(=O)CN2C(=O)S/C(=C\c3ccc(-c4cccc(C(=O)O)c4C)o3)C2=O)c1 | 2.36% |
| CCN1C(=O)C2(C(C#N)=C(N)Oc3n[nH]c(-c4ccccc4)c32)c2ccccc21 (configuration not stated) | -4.58% |
| O=C(NC(Cc1c[nH]c2ccccc12)C(=O)O)c1ccco1 (configuration not stated) | 27.5% (active) |
| Cc1cc(-c2nnc(SCC(=O)Nc3nc(-c4ccccc4)cs3)o2)no1 | 17.1% |
| COC(=O)c1c(C(=O)OC)c(-c2cccc(Cl)c2)n2c1CS(=O)C2 (configuration not stated) | 12.7% |
| COC(=O)c1ccccc1NC(=O)CNC(=O)c1ccco1 | 7.08% |
